According to paper PMC11062922 (Nature Chemical Biology, 2023):
Where two headings read alike, the source gives them in different places.

Key:
Set-up in all cases: species or system human, MV4-11 + K-562 + COLO205 + SK-N-BE2 + OVCAR-8
[1] = system: CDK9; details: read-out: apparent Kd, n = 1
[2] = system: ICK; details: read-out: apparent Kd, n = 1
[3] = system: IRAK3; details: read-out: apparent Kd, n = 1
[4] = system: TGFBR2; details: read-out: apparent Kd, n = 1
[5] = system: ULK1; details: read-out: apparent Kd; compound concentrations:100 nM and 1000 nM (sheet 'Samples'); n = 1
[6] = system: CDC42BPA; details: read-out: apparent Kd, n = 1
[7] = system: CDC42BPG; details: read-out: apparent Kd, n = 1
[8] = system: PRKG1; details: read-out: apparent Kd, n = 1
[9] = system: PIK3CG; details: read-out: apparent Kd, n = 1
[10] = system: MTOR; details: read-out: apparent Kd, n = 1
[11] = system: AXL; details: read-out: apparent Kd, compound concentrations: 100 nM and 1000 nM (sheet 'Samples'), n = 1
[12] = system: CDK2; details: read-out: apparent Kd, compound concentrations: 100 nM and 1000 nM (sheet 'Samples'), n = 1
[13] = system: LYN; details: read-out: apparent Kd, compound concentrations: 100 nM and 1000 nM (sheet 'Samples'), n = 1
[14] = system: PDGFRB; details: read-out: apparent Kd, n = 1
[15] = system: ROCK1; details: read-out: apparent Kd, compound concentrations: 100 nM and 1000 nM (sheet 'Samples'), n = 1
[16] = system: CSK; details: read-out: apparent Kd; compound concentrations:100 nM and 1000 nM (sheet 'Samples'); n = 1
[17] = system: FYN; details: read-out: apparent Kd; compound concentrations: 100 nM and 1000 nM (sheet 'Samples'), CATDS: 1.7018948843541101E-2; n = 1
[18] = system: EPHA1; details: read-out: apparent Kd; compound concentrations:100 nM and 1000 nM (sheet 'Samples'); n = 1
[19] = system: EPHB3; details: read-out: apparent Kd; compound concentrations:100 nM and 1000 nM (sheet 'Samples'); n = 1
[20] = compound concentrations:100 nM and 1000 nM (sheet 'Samples')

CN(C)CC(O)COc1ccc(Nc2nccc(-c3cnn4nc(N5CCOCC5)ccc34)n2)cc1 (stereo not drawn) [GW767488X]
potency estimated from few doses [1, 20]: 534 nM
potency estimated from few doses [2, 20]: 1720 nM
potency estimated from few doses [3, 20]: 64.8 nM
potency estimated from few doses [4, 20]: 215 nM
potency estimated from few doses [5]: 793 nM

CCn1c(-c2nonc2N)nc2c(C#CC(C)(C)O)nc(O[C@@H](CN)c3ccccc3)cc21.O=C(O)C(F)(F)F [GSK1007102B]
potency estimated from few doses [6, 20]: 952 nM
potency estimated from few doses [7, 20]: 191 nM
potency estimated from few doses [8, 20]: 9.31 nM

CN(c1ccc(NC(=O)NCCN2CCOCC2)cc1)c1ccnc(Nc2ccc(CS(C)(=O)=O)cc2)n1.Cl [GW830365A]
potency estimated from few doses ([4]; compound concentrations: 100 nM and 1000 nM (sheet 'Samples'), CATDS: 5.51715170179801E-2): 958 nM

O=C1N=C(NCc2cccs2)O/C1=C\c1ccc2ncccc2c1 [RO4624208-000]
potency estimated from few doses ([9]; compound concentrations: 100 nM and 1000 nM (sheet 'Samples'), CATDS: 5.5474832594148302E-2): 936 nM

Cc1cccc(Nc2nc(N[C@H]3CCNC3)ncc2C(N)=O)c1.Cl [GSK2197149A]
potency estimated from few doses [3, 20]: 1280 nM
potency estimated from few doses [10, 20]: 532 nM
potency estimated from few doses [9, 20]: 819 nM
potency estimated from few doses [4, 20]: 1870 nM

O=C(O)C(F)(F)F.O=C(O)C(F)(F)F.O=c1[nH]ccc2nc(N[C@@H]3CCCNC3)nc(Nc3ccc(S(=O)(=O)N4CCOCC4)cc3)c12.O=c1[nH]ccc2nc(N[C@@H]3CCCNC3)nc(Nc3ccc(S(=O)(=O)N4CCOCC4)cc3)c12 [GSK2177277A]
potency estimated from few doses ([11]; CATDS: 1.0312125146775999E-2): 251 nM
potency estimated from few doses ([6]; compound concentrations: 100 nM and 1000 nM (sheet 'Samples'), CATDS: 6.6693958930569E-3): 1260 nM
potency estimated from few doses ([7]; compound concentrations: 100 nM and 1000 nM (sheet 'Samples'), CATDS: 1.3688403769646499E-2): 119 nM
potency estimated from few doses ([12]; CATDS: 8.3972230361842193E-3): 481 nM
potency estimated from few doses ([13]; CATDS: 7.0851480794777598E-3): 942 nM
potency estimated from few doses ([14]; compound concentrations: 100 nM and 1000 nM (sheet 'Samples'), CATDS: 3.6594692875912202E-2): 18.3 nM
potency estimated from few doses ([9]; compound concentrations: 100 nM and 1000 nM (sheet 'Samples'), CATDS: 7.6571772064284397E-3): 679 nM
potency estimated from few doses ([15]; CATDS: 7.59809178232565E-3): 700 nM

CN(C)CCNC(=O)Nc1ccc(N(C)c2ccnc(Nc3ccc(CS(C)(=O)=O)cc3)n2)cc1.Cl [GW830900A]
potency estimated from few doses [14, 20]: 1330 nM
potency estimated from few doses [4, 20]: 1550 nM

NC(=O)c1cc(-c2ccccc2)cc2c(C3CCNCC3)c[nH]c12 [GSK301362A]
potency estimated from few doses [14, 20]: 1630 nM

COc1cc(Nc2nccc(-c3cnn4ncccc34)n2)cc(OC)c1 [GW801372X]
potency estimated from few doses ([6]; compound concentrations: 100 nM and 1000 nM (sheet 'Samples'), CATDS: 2.2465917361224799E-2): 786 nM
potency estimated from few doses ([1]; compound concentrations: 100 nM and 1000 nM (sheet 'Samples'), CATDS: 4.3233319898636102E-2): 142 nM
potency estimated from few doses ([2]; compound concentrations: 100 nM and 1000 nM (sheet 'Samples'), CATDS: 7.2296176142385704E-2): 49.6 nM
potency estimated from few doses ([3]; compound concentrations: 100 nM and 1000 nM (sheet 'Samples'), CATDS: 2.51875293793523E-2): 553 nM
potency estimated from few doses ([14]; compound concentrations: 100 nM and 1000 nM (sheet 'Samples'), CATDS: 1.5756503418678101E-2): 3520 nM

c1cnn2ncc(-c3ccnc(Nc4ccc5c(c4)OCCO5)n3)c2c1 [GW806290X]
potency estimated from few doses ([1]; compound concentrations: 100 nM and 1000 nM (sheet 'Samples'), CATDS: 6.9114282023058901E-2): 99.5 nM
potency estimated from few doses ([2]; compound concentrations: 100 nM and 1000 nM (sheet 'Samples'), CATDS: 0.106713874587666): 50.6 nM
potency estimated from few doses ([4]; compound concentrations: 100 nM and 1000 nM (sheet 'Samples'), CATDS: 6.1295123324086299E-2): 123 nM

CC(=O)N[C@@H](Cc1ccc(OP(=O)(O)O)cc1)C(=O)N[C@H]1CCC(=O)N2CCC[C@@H](C(=O)NCc3ccc(Cl)cc3)N2C1=O [RO0325308-000]
potency estimated from few doses [16]: 1550 nM
potency estimated from few doses [3, 20]: 1530 nM
potency estimated from few doses [5]: 1610 nM

Cc1n[nH]c2cc(Nc3ccnc(Nc4cccc(CN5CCOCC5)c4)n3)ccc12 [GW682569X]
potency estimated from few doses ([3]; compound concentrations: 100 nM and 1000 nM (sheet 'Samples'), CATDS: 0.17881857649065999): 348 nM
potency estimated from few doses ([4]; compound concentrations: 100 nM and 1000 nM (sheet 'Samples'), CATDS: 0.113560287008428): 891 nM

COc1cc[nH]c1/C=C1\C(=O)Nc2ccc(F)c(C#CC3(O)CCNCC3)c21.Cl [RO0282986-001]
potency estimated from few doses ([11]; CATDS: 1.01827981772752E-2): 1230 nM
potency estimated from few doses ([12]; CATDS: 1.26412371427807E-2): 615 nM
potency estimated from few doses ([1]; compound concentrations: 100 nM and 1000 nM (sheet 'Samples'), CATDS: 1.1942255869273499E-2): 724 nM
potency estimated from few doses ([2]; compound concentrations: 100 nM and 1000 nM (sheet 'Samples'), CATDS: 1.28060195349982E-2): 593 nM
potency estimated from few doses ([14]; compound concentrations: 100 nM and 1000 nM (sheet 'Samples'), CATDS: 1.1337273569473399E-2): 850 nM

O=C(O)C(F)(F)F.O=c1[nH]ccc2nc(N[C@@H]3CCNC3)nc(Nc3cc(Cl)cc(Cl)c3)c12 [GSK2188764A]
potency estimated from few doses [7, 20]: 556 nM

COc1cc(Nc2nccc(N3CCC(NC(=O)c4cccc(NC(C)=O)c4)C3)n2)cc(OC)c1OC (stereo not drawn) [GSK1379754A]
potency estimated from few doses ([3]; compound concentrations: 100 nM and 1000 nM (sheet 'Samples'), CATDS: 0.18683076270721999): 372 nM

Cl.Cl.NC(CNC(=O)c1cc(Br)c(-c2ccnc3[nH]ccc23)s1)c1ccccc1.NC(CNC(=O)c1cc(Br)c(-c2ccnc3[nH]ccc23)s1)c1ccccc1 (stereo not drawn) [GSK1322949A]
potency estimated from few doses ([7]; compound concentrations: 100 nM and 1000 nM (sheet 'Samples'), CATDS: 3.2590652290340097E-2): 1010 nM
potency estimated from few doses ([2]; compound concentrations: 100 nM and 1000 nM (sheet 'Samples'), CATDS: 2.9774635875568601E-2): 1230 nM
potency estimated from few doses ([8]; compound concentrations: 100 nM and 1000 nM (sheet 'Samples'), CATDS: 7.4482262143184694E-2): 247 nM
potency estimated from few doses ([15]; CATDS: 9.3197598269089799E-2): 181 nM

CNc1cc(-c2ccc3c(N)n[nH]c3c2)nc(N)n1 [GSK2224810A]
potency estimated from few doses [10, 20]: 475 nM

CCn1c(-c2cccnc2O)nc2cnccc21 [SB-736715]
potency estimated from few doses ([7]; compound concentrations: 100 nM and 1000 nM (sheet 'Samples'), CATDS: 1.9794934428915799E-2): 767 nM
potency estimated from few doses ([1]; compound concentrations: 100 nM and 1000 nM (sheet 'Samples'), CATDS: 1.2439318728053501E-2): 1990 nM
potency estimated from few doses [17]: 1010 nM
potency estimated from few doses ([3]; compound concentrations: 100 nM and 1000 nM (sheet 'Samples'), CATDS: 1.50971530533868E-2): 1280 nM
potency estimated from few doses ([13]; CATDS: 1.4378257714361201E-2): 1420 nM
potency estimated from few doses ([10]; compound concentrations: 100 nM and 1000 nM (sheet 'Samples'), CATDS: 2.4342706030032701E-2): 547 nM
potency estimated from few doses ([9]; compound concentrations: 100 nM and 1000 nM (sheet 'Samples'), CATDS: 9.1944344631326697E-2): 91.6 nM

CC(C)Oc1ccc2c(-c3ccnc(Nc4ccc(N5CCN(C)CC5)cc4)n3)cnn2n1 [GW696155X]
potency estimated from few doses [3, 20]: 464 nM
potency estimated from few doses [14, 20]: 2040 nM

CS(=O)(=O)CCn1c(=O)c(Oc2ccc(F)cc2F)cc2cnc(NC3CCOCC3)nc21 [RO5027956-000]
potency estimated from few doses [16]: 1540 nM
potency estimated from few doses [18]: 724 nM
potency estimated from few doses [19]: 2330 nM

NCC(NC(=O)c1cc(-c2cn[nH]c2)c(-c2ccnc3[nH]ccc23)s1)c1ccccc1.NCC(NC(=O)c1cc(-c2cn[nH]c2)c(-c2ccnc3[nH]ccc23)s1)c1ccccc1.O=C(O)C(F)(F)F.O=C(O)C(F)(F)F (stereo not drawn) [GSK1325775A]
potency estimated from few doses ([6]; compound concentrations: 100 nM and 1000 nM (sheet 'Samples'), CATDS: 0.12802177694120001): 75.6 nM
potency estimated from few doses ([7]; compound concentrations: 100 nM and 1000 nM (sheet 'Samples'), CATDS: 3.6567109546732701E-2): 1070 nM
potency estimated from few doses ([8]; compound concentrations: 100 nM and 1000 nM (sheet 'Samples'), CATDS: 5.9396104813121603E-2): 330 nM
potency estimated from few doses ([15]; CATDS: 0.15957099257621499): 52.4 nM
